For eight compounds, growth inhibition results are on record in PubChem BioAssay (NCI).

Structures are written as SMILES. Several values for one entry are separate records, joined by “and”; a condition that tells them apart may be missing. Equal entries are not always repeated. This is part of a sample that, as a whole, favours compounds with a hit. Of some 79,000 tested, about 15% had one in any assay. Values without a mark were called inactive. Activity calls are given as the source filed them. Cut-off read from the data, not from the text of the source: active = growth inhibition above about 70%; inactive = the rest.

Assay [1] is described as follows: NCI Yeast Anticancer Drug Screen. Data for the rad50 strain (AID 155).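 Note: 0% = growth of vehicle-only cultures of the same strain.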 As to conditions: S. cerevisiae rad50 strain growth inhibition, active compounds read high. In short, it runs like this:
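Cells are treated with compound, grown, and their growth is then scored against vehicle-only cultures of the same repair-deficient yeast strain.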

A short description of assay [2]: NCI Yeast Anticancer Drug Screen. Data for the sgs1 mgt1 strain (AID 161).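 Note: 0% = growth of cultures given vehicle only.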 The settings on record: S. cerevisiae sgs1 mgt1 strain, active compounds read high. In short, it runs like this:
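Compounds are added to genetically altered yeast, and growth is compared with cultures given vehicle alone to give percent inhibition.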

A short description of assay [3]: NCI Yeast Anticancer Drug Screen. Data for the cln2 rad14 strain (AID 165).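 Note: 0% = growth equal to vehicle treated cultures.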 The settings on record: S. cerevisiae cln2 rad14 strain, active compounds read high. In short, it runs like this: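 Relative to vehicle controls, growth inhibition of compound-treated cln2 rad14 yeast was recorded.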
Assay [4] can be described thus: NCI Yeast Anticancer Drug Screen. Data for the bub3 strain (AID 167). As to conditions: S. cerevisiae bub3 mutant strain, active compounds read high. The gist of the method:
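Part of a panel of yeast mutants defective in DNA damage repair or cell cycle regulation. Each strain is grown with compound, and inhibition is calculated relative to solvent-treated cultures.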

The nature of assay [5]: NCI Yeast Anticancer Drug Screen. Data for the mlh1 rad18 strain (AID 175). As to conditions: S. cerevisiae mlh1 rad18 strain growth inhibition, active compounds read high. The gist of the method: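 Test agents were incubated with a yeast strain of defined genotype (DNA damage repair defect). Inhibition of growth was derived by comparison with vehicle-exposed cultures.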
The nature of assay [6]: NCI Yeast Anticancer Drug Screen. Data for the mec2-1 strain (AID 157). As to conditions: S. cerevisiae mec2-1 strain, active compounds read high. In short, it runs like this: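 Readout is yeast growth inhibition, normalised to vehicle-treated controls, in the mec2-1 strain exposed to compound.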
Setting [7] is: at 5.0 µM (retest, dose inferred, filed as 0.5).
Setting [8] is: at 50.0 µM (retest, dose inferred, filed as 5.0).

Turning to `O=C1/C(=C\c2ccccc2)CN(C(=O)CCN2CCCCC2)C/C1=C/c1ccccc1`, the growth inhibition in assay [1] (setting [7]) was 16%; in assay [1] (setting [8]) it was 71% (active); in assay [1] (at 50.0 µM), 89.8% (active); in assay [2] (setting [7]), 98% (active); in assay [2] (setting [8]), 99% (active); in assay [2] (at 50.0 µM) it was 90.3% (active). Also, the growth inhibition was 83% (active) in assay [3] (setting [7]); 99% (active) in assay [3] (setting [8]); 90.3% (active) in assay [3] (at 50.0 µM); 99% (active) in assay [4] (setting [7]); 99% (active) in assay [4] (setting [8]); 90.8% (active) in assay [4] (at 50.0 µM). The figures for the growth inhibition in assay [5] (setting [7]), in assay [5] (setting [8]) and in assay [5] (at 50.0 µM) were 28%, 74% (active) and 88.8% (active), respectively.

For `C1=C(c2ccccc2)SC=C(c2ccccc2)S1`, the growth inhibition was -5% in assay [1] (setting [7]); -26% in assay [1] (setting [8]); -15.7% in assay [1] (at 50.0 µM); -14% in assay [6] (setting [7]); -16% in assay [6] (setting [8]); 8.75% in assay [6] (at 50.0 µM). In addition, the growth inhibition was -9% in assay [3] (setting [7]); -9% in assay [3] (setting [8]); -3.15% in assay [3] (at 50.0 µM); 23% in assay [4] (setting [7]); 47% in assay [4] (setting [8]); 83% (active) in assay [4] (at 50.0 µM). In addition, the growth inhibition in assay [5] (setting [7]) is -6%; in assay [5] (setting [8]), -8%; in assay [5] (at 50.0 µM) it was -5.45%.

`CN1CCCN(C)C1c1cc([N+](=O)[O-])ccc1O`: the growth inhibition is 25% in assay [1] (setting [7]); 95% (active) in assay [1] (setting [8]); 49.5% in assay [1] (at 50.0 µM); 7% in assay [2] (setting [7]); 96% (active) in assay [2] (setting [8]); 97.7% (active) in assay [2] (at 50.0 µM). In addition, the growth inhibition in assay [3] (setting [7]) is 11%; in assay [3] (setting [8]), 93% (active); in assay [3] (at 50.0 µM), 87.3% (active); in assay [4] (setting [7]), -6%; in assay [4] (setting [8]), 95% (active); in assay [4] (at 50.0 µM), 96.8% (active). The growth inhibition was 7% in assay [5] (setting [7]), 99% (active) in assay [5] (setting [8]) and 98.9% (active) in assay [5] (at 50.0 µM).

In the case of `C[C@]12CC[C@H](O)C[C@@H]1CC[C@@H]1[C@@H]2CC[C@]2(C)[C@@H](c3cc(C(F)(F)F)n[nH]3)CC[C@@H]12`, the growth inhibition is 12% in assay [1] (setting [7]); 94% (active) in assay [1] (setting [8]); 89.8% (active) in assay [1] (at 50.0 µM); 10% in assay [2] (setting [7]); 90% (active) in assay [2] (setting [8]); 63% in assay [2] (at 50.0 µM). Further, the growth inhibition in assay [3] (setting [7]) was 7%; in assay [3] (setting [8]) it was 92% (active); in assay [3] (at 50.0 µM) it was 68.9%; in assay [4] (setting [7]), -3%; in assay [4] (setting [8]) it was 85% (active); in assay [4] (at 50.0 µM), 84.3% (active). In addition, the growth inhibition is 12% in assay [5] (setting [7]), 96% (active) in assay [5] (setting [8]) and 88.7% (active) in assay [5] (at 50.0 µM).

Turning to `COc1ccc(/C=C/c2ccnc3ccccc23)cc1OC`, the growth inhibition in assay [6] (setting [7]) is 2%; in assay [6] (setting [8]), 97% (active); in assay [6] (at 50.0 µM) it was 90.9% (active); in assay [2] (setting [7]), 9%; in assay [2] (setting [8]), 98% (active); in assay [2] (at 50.0 µM), 87.9% (active). Besides, the growth inhibition in assay [3] (setting [7]) is 6%; in assay [3] (setting [8]), 89% (active); in assay [3] (at 50.0 µM) it was 83.7% (active); in assay [4] (setting [7]), -8%; in assay [4] (setting [8]) it was 98% (active); in assay [4] (at 50.0 µM), 82.5% (active). The growth inhibition in assay [5] (setting [7]) was 11%; in assay [5] (setting [8]) it was 96% (active); in assay [5] (at 50.0 µM), 84.9% (active).

As for `CCC[CH2][Sn]([CH2]CCC)([O]C(=O)c1cc(F)ccc1F)[O][Sn]([CH2]CCC)([CH2]CCC)[O]C(=O)c1cc(F)ccc1F`, the growth inhibition is 83% (active) in assay [1] (setting [7]); 94% (active) in assay [1] (setting [8]); 65.3% in assay [1] (at 50.0 µM); 85% (active) in assay [2] (setting [7]); 96% (active) in assay [2] (setting [8]); 63.2% in assay [2] (at 50.0 µM). Moreover, the growth inhibition in assay [3] (setting [7]) was 74% (active); in assay [3] (setting [8]), 90% (active); in assay [3] (at 50.0 µM), 57.5%; in assay [4] (setting [7]), 93% (active); in assay [4] (setting [8]) it was 97% (active); in assay [4] (at 50.0 µM), 81% (active). In addition, the figures for the growth inhibition in assay [5] (setting [7]), in assay [5] (setting [8]) and in assay [5] (at 50.0 µM) were 89% (active), 96% (active) and 85.9% (active), respectively.

Take `OCC(O)C(O)C(O)C(O)C(O)CO` (stereo unspecified): the growth inhibition in assay [1] (at 50.0 µM) was 1% and 8% and 21.3%; in assay [6] (at 50.0 µM) it was 0.1% and 6.15% and -9.7%; in assay [2] (at 50.0 µM), 16.6% and 21.1% and 25.2%; in assay [3] (at 50.0 µM), -45.4% and -8.8% and -1.35%; in assay [4] (at 50.0 µM), 17.6% and -3.1% and 37.1%; in assay [5] (at 50.0 µM) it was 10.2% and 22.1% and 10.4%.

Consider `CC(C)(C)SC(=O)C1(C)OC1c1ccc([N+](=O)[O-])cc1` (stereo unspecified), for which the growth inhibition in assay [6] (setting [7]) was -4%; in assay [6] (setting [8]) it was -3%; in assay [6] (at 50.0 µM) it was 67.8%; in assay [2] (setting [7]), -5%; in assay [2] (setting [8]), 51%; in assay [2] (at 50.0 µM), 62.3%. Further, the growth inhibition is 5% in assay [3] (setting [7]); -2% in assay [3] (setting [8]); -20.8% in assay [3] (at 50.0 µM); 0% in assay [4] (setting [7]); 13% in assay [4] (setting [8]); 29.8% in assay [4] (at 50.0 µM). Besides, the figures for the growth inhibition in assay [5] (setting [7]), in assay [5] (setting [8]) and in assay [5] (at 50.0 µM) were -5%, 49% and 79.8% (active), respectively.
